Assay results as given in PubChem BioAssay (Tox21).
Records with an inconclusive call do not appear. Activity calls are given as the source filed them. Unless noted, calls come from the whole dose curve; as a rule, active = well fitted curve in the direction sought with a large enough effect in the repeat runs; inconclusive = weak or mixed curves; inactive = no such curve, though single readings can be large; an effect the other way counts as inactive or inconclusive.

Assays:
[1] = qHTS assay to identify small molecule agonists of the hypoxia (HIF-1) signaling pathway - cell viability counter screen (AID 1224844; calls by dose curve; note: nearly all actives have a fitted effect of over 50% in size)
How it was run: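 Cytotoxicity was measured in parallel with the HRE-driven beta-lactamase readout: after 17 hrs of compound exposure at 37C, HRE-bla ME-180 cells received CellTiter-Glo and luminescence was recorded 30 min later.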

[2] = qHTS assay to identify small molecule agonists of H2AX (AID 1224845; active = well fitted activation curve with a large enough effect in the signal ratio in the repeat runs, not every such curve was filed as active; the % refers to the signal ratio)
How it was run: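 Wild-type CHO-K1 cells, plated overnight, exposed 3hr at 37C to 15 concentrations (0.76% DMSO final). Lysed, then HTRF anti-pH2AX (S139) cryptate and anti-H2AX-d2 antibodies, 24 hr room temperature; 665/620 nm emission read.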

[3] = qHTS assay to identify small molecule agonists of the hypoxia (HIF-1) signaling pathway (AID 1224846; active = well fitted activation curve with a large enough effect in the signal ratio in the repeat runs, not every such curve was filed as active; the % refers to the signal ratio)
How it was run: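 Compounds from the Tox21 10K library, dissolved in DMSO, are tested for induction of a hypoxia response element–controlled beta-lactamase reporter in ME-180 cells. Exposure lasts 17 hrs at 37C after a 5 hr settling period, followed by CCF4-AM FRET substrate.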

[4] = qHTS assay to identify small molecule agonists of H2AX - cell viability counter screen (AID 1224847; calls by dose curve; note: top concentration of the series differs between compounds; nearly all actives have a fitted effect of over 30% in size)
How it was run: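 Counter-screen for viability: CellTiter-Glo ATP luminescence read after 3 h compound treatment (15-point titration, 0.76% DMSO final) of CHO-K1 cells at 37C, with 30 min room-temperature reagent incubation.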

[5] = qHTS assay to identify small molecule agonists of the estrogen related receptor (ERR) signaling pathway from Tox21 library (AID 1224849; calls by dose curve; note: nearly all actives have a fitted effect of over 15% in size); conditions: ERR reporter cell line, ONE-Glo luciferase, 18 h; at 92.4 µM (top of the series) unless noted
How it was run: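 Cells carrying the ERR reporter were plated and allowed to settle for 6 h, exposed to library compounds for 18 h at 37 C, then lysed with ONE-Glo and luminescence measured.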

[6] = qHTS RealTime-Glo MT Cell Viability Assay in HepG2 cells - 24 hour (AID 1224867); note: nearly all actives have a fitted effect of over 50% in size
How it was run: (§1)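 HepG2 cells (600/well) were dispensed with RealTime-Glo reagents, incubated 5 h at 37 °C, then treated with compounds in DMSO for up to 40 h. Nonlytic NanoLuc luminescence reflecting viable cells was read at each stated time point.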

[7] = qHTS RealTime-Glo MT Cell Viability Assay in HEK293 cells - 32 hour (AID 1224868); note: top concentration of the series differs between compounds; nearly all actives have a fitted effect of over 50% in size
How it was run: (§2)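 HEK293 cells seeded with NanoLuc/prosubstrate reagent, rested 5 h at 37 C, then dosed and kept at 37 C up to 40 h. Nonlytic real-time luminescence from viable cells read at 0, 8, 16, 24, 32 and 40 h.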

[8] = A CellTox Green Cytotoxicity Assay to monitor cytotoxicity in HEK293 cells - 0 hour (AID 1224869); note: nearly all actives have a fitted effect of over 50% in size
How it was run: (§3)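 Cells (HEK293, 600/well) and dye reagent are dispensed together. After 5 h at 37 C, 23 nL compound is pinned in. Plates stay at 37 C for 40 h with fluorescence read at 0h, 8h, 16h, 24h, 32h and 40h.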

[9] = qHTS RealTime-Glo MT Cell Viability Assay in HepG2 cells - 40 hour (AID 1224870); note: nearly all actives have a fitted effect of over 50% in size
How it was run: (§4)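 HepG2 cells (600/well) mixed with RealTime-Glo MT reagent, settled 5 h at 37 C/5% CO2 before compound addition. Nonlytic NanoLuc luminescence from viable-cell prosubstrate reduction read repeatedly during 40 h treatment at 37 C.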

[10] = A CellTox Green Cytotoxicity Assay to monitor cytotoxicity in HEK293 cells - 40 hour (AID 1224871); note: nearly all actives have a fitted effect of over 45% in size; note: potency is the fitted concentration of half-maximal effect
How it was run: as §3

[11] = qHTS RealTime-Glo MT Cell Viability Assay in HEK293 cells - 16 hour (AID 1224872)
How it was run: as §2

[12] = qHTS RealTime-Glo MT Cell Viability Assay in HepG2 cells - 8 hour (AID 1224873); note: nearly all actives have a fitted effect of over 55% in size
How it was run: as §4

[13] = A CellTox Green Cytotoxicity Assay to monitor cytotoxicity in HepG2 cells - 16 hour (AID 1224876); note: nearly all actives have a fitted effect of over 45% in size
How it was run: (§5)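 Cells and non-lytic dye reagent are dispensed together (600 HepG2 cells/well) and incubated 5 h before DMSO compound transfer. Kinetic fluorescence is then recorded in the same wells during 40 h at 37 C.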

[14] = qHTS RealTime-Glo MT Cell Viability Assay in HepG2 cells - 32 hour (AID 1224877); note: nearly all actives have a fitted effect of over 55% in size
How it was run: as §1

[15] = A CellTox Green Cytotoxicity Assay to monitor cytotoxicity in HepG2 cells - 40 hour (AID 1224879); note: nearly all actives have a fitted effect of over 40% in size
How it was run: as §5

[16] = qHTS RealTime-Glo MT Cell Viability Assay in HEK293 cells - 0 hour (AID 1224880); note: top concentration of the series differs between compounds; nearly all actives have a fitted effect of over 45% in size
How it was run: (§6)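 Real-time viability in HEK293: signal arises when living cells convert a prosubstrate for NanoLuc in the medium, so luminescence tracks viable cell number. Compound (23 nL, DMSO) added 5 h post-seeding; kinetic reads at 0–40 h, 37 C.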

[17] = qHTS RealTime-Glo MT Cell Viability Assay in HEK293 cells - 40 hour (AID 1224874); conditions: RealTime-Glo luminescence; max response: active compounds read low; note: nearly all actives have a fitted effect of over 50% in size
How it was run: as §6

[18] = A CellTox Green Cytotoxicity Assay to monitor cytotoxicity in HEK293 cells - 24 hour (AID 1224875); note: nearly all actives have a fitted effect of over 45% in size; note: potency is the fitted concentration of half-maximal effect
How it was run: as §3

[19] = qHTS assay to identify small molecule antagonists of the estrogen related receptor (ERR) signaling pathway from Tox21 library (AID 1224848); note: nearly all actives have a fitted effect of over 50% in size; note: potency is the fitted concentration of half-maximal effect
How it was run: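 Quantitative high-throughput format: ERR reporter cells (2,000/well) pre-incubated 6 h, treated 18 h at 37 C with compounds in DMSO alongside positive and negative controls, then read by ONE-Glo luminescence.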

[20] = A CellTox Green Cytotoxicity Assay to monitor cytotoxicity in HepG2 cells - 24 hour (AID 1224878); note: nearly all actives have a fitted effect of over 45% in size
How it was run: as §5
% is set by controls: 0 for no effect and ±100 for the full control effect.

COc1ccc2[nH]c(S(=O)Cc3ncc(C)c(OC)c3C)nc2n1 (configuration not stated)
inactive: Potency [1] | Potency [2] | outcome [3] | Potency [4] | activity change, positive = activation [5] -23.9% [at 42.5 µM] | Potency [6] | Potency [7] | Potency [8] | Potency [9] | Potency [10] | Potency [11] | Potency [12] | Potency [13] | Potency [14] | Potency [15] | Potency [16]

CC(=O)/C(C)=C/C1C(C)=CCCC1(C)C (configuration not stated)
inactive: Potency [1] | Potency [2] | outcome [3] | Potency [4] | activity change, positive = activation [5] 5.66% | Potency [6] | Potency [7] | Potency [8] | Potency [9] | Potency [11] | Potency [12] | max response [17] -10.3% | Potency [13] | Potency [14] | Potency [16]
active: Potency [10] 17.4 µM | Potency [18] 17.4 µM

Cn1c(NCCN(CCO)CCCc2ccc([N+](=O)[O-])cc2)cc(=O)n(C)c1=O
inactive: Potency [1] | Potency [2] | outcome [3] | Potency [4] | Potency [19] | activity change, positive = activation [5] 4.48% [at 42.5 µM] | Potency [6] | Potency [7] | Potency [8] | Potency [9] | Potency [10] | Potency [11] | Potency [12] | Potency [18] | Potency [14] | Potency [15] | Potency [16]

NC1CCN(c2nc3c(cc2F)c(=O)c(C(=O)O)cn3-c2ccc(F)cc2F)C1 (configuration not stated)
inactive: Potency [1] | Potency [2] | outcome [3] | Potency [4] | Potency [19] | Potency [6] | Potency [7] | Potency [8] | Potency [9] | Potency [10] | Potency [11] | Potency [12] | Potency [13] | Potency [14] | Potency [20] | Potency [15] | Potency [16]

CCCCCCCCC(CO)CCCCCC (configuration not stated)
inactive: Potency [1] | Potency [2] | outcome [3] | Potency [4] | Potency [19] | activity change, positive = activation [5] 4.04% | Potency [6] | Potency [8] | Potency [9] | Potency [10] | Potency [11] | Potency [12] | max response [17] 1.58% | Potency [18] | Potency [13] | Potency [14] | Potency [20] | Potency [15] | Potency [16]

CCC(=O)OC(C)(C)C1CC=C(C)CC1 (configuration not stated)
inactive: Potency [1] | Potency [2] | outcome [3] | Potency [4] | Potency [19] | activity change, positive = activation [5] -6.48% | Potency [6] | Potency [8] | Potency [9] | Potency [10] | Potency [11] | Potency [12] | Potency [18] | Potency [13] | Potency [14] | Potency [15] | Potency [16]

CCc1nn(C2CCCCC2)c2cc(C3(C#N)CCC(C(=O)O)CC3)ccc12 (configuration not stated)
inactive: Potency [1] | Potency [2] | outcome [3] | Potency [4] | activity change, positive = activation [5] -46.5% | Potency [6] | Potency [7] | Potency [8] | Potency [9] | Potency [10] | Potency [11] | Potency [12] | max response [17] 0.457% | Potency [18] | Potency [13] | Potency [14] | Potency [15]
active: Potency [19] 48.6 µM

CCCc1ccccc1
inactive: Potency [1] | Potency [2] | outcome [3] | Potency [4] | activity change, positive = activation [5] 2.82% | Potency [6] | Potency [7] | Potency [8] | Potency [9] | Potency [10] | Potency [11] | Potency [12] | Potency [18] | Potency [13] | Potency [14] | Potency [20] | Potency [15] | Potency [16]

CCN(CC)CCc1nc(-c2ccccc2)no1
inactive: Potency [1] | Potency [2] | outcome [3] | Potency [4] | Potency [19] | activity change, positive = activation [5] 0.733% [at 42.5 µM] | Potency [6] | Potency [7] | Potency [8] | Potency [9] | Potency [10] | Potency [11] | Potency [12] | Potency [18] | Potency [13] | Potency [14] | Potency [20] | Potency [16]

CC(=O)N(CC(=O)N(C)C)c1ccccc1
inactive: Potency [1] | Potency [2] | outcome [3] | Potency [4] | activity change, positive = activation [5] 0.995% [at 42.5 µM] | Potency [6] | Potency [7] | Potency [8] | Potency [9] | Potency [10] | Potency [11] | Potency [12] | Potency [18] | Potency [13] | Potency [14] | Potency [20]

O=C(O)COC(=O)Cc1ccccc1Nc1c(Cl)cccc1Cl
inactive: Potency [1] | Potency [2] | outcome [3] | Potency [4] | activity change, positive = activation [5] 1.12% [at 42.5 µM] | Potency [6] | Potency [7] | Potency [8] | Potency [9] | Potency [10] | Potency [11] | Potency [12] | max response [17] 5.48% | Potency [18] | Potency [13] | Potency [14] | Potency [15]

O=[N+]([O-])c1cccc(Cl)c1Cl
inactive: Potency [1] | Potency [2] | outcome [3] | Potency [4] | Potency [19] | activity change, positive = activation [5] 2.5% | Potency [6] | Potency [7] | Potency [8] | Potency [9] | Potency [11] | Potency [12] | max response [17] -16.4% | Potency [13] | Potency [14] | Potency [20] | Potency [15]

O=C(CCN1CCN2CCCC2C1)N1c2ccccc2Sc2ccc(Cl)cc21 (configuration not stated)
inactive: activity change, negative = cytotoxicity [1] 1.19% [at 15.8 µM] | activation (H2AX phosphorylation) [2] -2.77% [at 31.6 µM] | activation [3] -0.917% [at 15.8 µM] | activity change, negative = cytotoxicity [4] -4.72% [at 31.6 µM] | activity, negative = inhibition [19] -23.7% [at 19 µM] | activity change, positive = activation [5] -13.2% [at 19 µM] | activity change, negative = cytotoxicity [6] -4.92% [at 15.8 µM] | activity change, negative = cytotoxic [7] -23% [at 15.8 µM] | cytotoxicity [8] -5.19% [at 15.8 µM] | activity change, negative = cytotoxic [9] -2.23% [at 15.8 µM] | cytotoxicity increase [10] 2.75% [at 15.8 µM] | activity change, negative = cytotoxicity [11] -13.3% [at 15.8 µM] | viability change, negative = cytotoxic [12] -2.56% [at 15.8 µM] | max response [17] -21.5% | activity change [18] 0.914% [at 15.8 µM, active compounds read high] | cytotoxicity increase [13] 6.02% [at 15.8 µM] | activity change, negative = cytotoxic [14] -4.67% [at 15.8 µM] | cytotoxicity [20] 14.6% [at 15.8 µM] | cytotoxicity increase [15] 22.2% [at 15.8 µM] | activity change, negative = cytotoxicity [16] -6.17% [at 15.8 µM]
